Screening data: PubChem, National Center for Advancing Translational Sciences (NCATS)
NS1 inh = qHTS Assay for Inhibitors of Influenza NS1 Protein Function; actives 0.4% (n = 270,000); AID 2326, 2010; Potency, µM (highest dose often 46.1 µM), without a hit: at the highest dose activity, positive = more growth; calls by dose curve; also: potency is read from the fitted curve at half-maximal effect; actives are rising curves; nearly all actives have a fitted effect of over 50% in size
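OD600 was taken as the measure of yeast growth restored by compound in an NS1-expressing S. cerevisiae strain. Cells had been washed out of glucose medium and diluted 1:100 into galactose -URA medium, pH 6.0.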
Cycloheximide cs = Cycloheximide Counterscreen for Small Molecule Inhibitors of Shiga Toxin; max response, %; cell reporter, cycloheximide protein synthesis inhibition counterscreen; actives 12% (n = 300,000); in the data active = max response mostly above about 13%, no sharp cut-off; inactive = mostly below about 14%; also: read at 38.3 µM for the half of the compounds with a filed dose; 0% is about no effect
Pf growth 96h = Primary qHTS for delayed death inhibitors of the malarial parasite plastid, 96 hour incubation. P. falciparum luciferase reporter growth, 96 h. Potency, µM (titrated, usually from 28.7 µM), without a hit: at the top dose activity change, negative = inhibition, actives largely listed as inhibitors. AID 504834, 2011. actives 6.9% (n = 320,000); also: potency is read from the fitted curve at half-maximal effect; % is scaled to controls: 0 for no effect and ±100 for the full control effect
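Plates of compound plus infected erythrocytes (2% hematocrit, 0.05% parasitemia final) incubate 96 hours, 37 C, 5% CO2. Detection reagent added; reduced luminescence from the parasites' luciferase reporter flags inhibition.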
Pf growth 48h = Primary qHTS for delayed death inhibitors of the malarial parasite plastid, 48 hour incubation | actives 5.9% (n = 310,000) | Potency, µM (series often up to 28.7 µM), for the others: at the top dose activity change, negative = inhibition, hits mostly inhibitors | P. falciparum luciferase growth in erythrocytes, 48 h | AID 504832, 2011; also: potency is read from the fitted curve at half-maximal effect; % is scaled to controls: 0 for no effect and ±100 for the full control effect
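Compounds are pin-transferred into medium, infected erythrocytes (2% hematocrit, 0.1% parasitemia final) are added, and plates sit one parasite generation at 37 C in 5% CO2. Detection reagent is then added and luminescence measured.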
Shiga inhibitor = A qHTS for Small Molecule Inhibitors of Shiga Toxin; Vero cells, Shiga toxin protein synthesis inhibition reporter; inhibition, % at 38.7 µM; actives 9.2% (n = 290,000); AID 2315, 2010; in the data active = inhibition mostly above about 28%, no sharp cut-off; inactive = mostly below about 43%; also: 0% is about no effect
An asterisk follows results filed as active; u = inconclusive; x = no result shown; + = active, no number; [ ] = remark or other dose. Sampled rows, rich in hits. Any-hit rate of the full collection: about 21%. Unless noted, calls follow the shape of the dose curve; as a rule, active = well fitted inhibition curve with a large enough effect; inconclusive = small, poorly fitted or top-dose-only effect, or another doubt; inactive = no such curve, though single readings can be large or run the other way.

SMILES	NS1 inh	Cycloheximide cs	Pf growth 96h	Pf growth 48h	Shiga inhibitor
CCC(C)(C)NC(=O)C(c1ccc(O)cc1)N(CCOC)C(=O)CCC(=O)Nc1nccs1 (stereo unspecified)	-77%	-6	21%	2.9µM*	-2
NC(=O)c1oc2ccccc2c1NC(=O)c1ccc(F)cc1	-24%	-2	7%	4%	0
O=C(Cc1cc(=O)oc2cc(O)ccc12)NC(Cc1ccc(Cl)cc1)C(=O)O (stereo unspecified)	0%	-1	0%	20%	-4
COc1ccc(OC)c(Cc2nnc(CCC(=O)N3CCCCCC3)o2)c1	0%	-3	25%	13%	-11
CNc1nc(Cl)nc2c1ncn2CC(COC(=O)C(C)(C)C)COC(=O)C(C)(C)C	x	-6	x	x	-7
O=C(Cc1ccccc1)c1c[nH]c(C(=O)NC2CCCC2)c1	x	13	-24%	u	10
CCN(CC)c1ccc(NC(=O)C(C)C)cc1	-8%	-3	118%	22%	-4
CC(=O)Nc1ccc(NC(=O)COC(=O)c2n[nH]c3ccccc23)cc1	5%	-1	7%	14%	-20
O=C1C=C(c2cccc(Cl)c2)C[C@@H](c2ccc(Cl)cc2)C1	x	x	2.1µM*	3.3µM*	x
COc1ccccc1C(=O)NCC(=O)N/N=C/c1cccc(Cl)c1	x	4	2.1µM*	5%	9
Cc1noc(C)c1C(=O)N1CCCC(N2CCN(c3cccc(C(F)(F)F)c3)CC2)C1 (stereo unspecified)	2%	8	-31%	u	-4
CCCn1cc(S(=O)(=O)c2ccc(F)cc2)c(=O)c2cc(OCC)ccc21	9%	-2	u	u	-6
Clc1ccc(CNc2ccccn2)cc1	0%	31*	37%	39%	55*
CCCOC1CCCN(C(=O)CCc2nnc(Cc3cccc(C)c3)o2)C1 (stereo unspecified)	2%	47*	22%	-1%	95*
Cc1cc2c3c(c1)C1(C(=O)N3C(C)(C)CC2C)C(C#N)=C(N)Oc2n[nH]c(C)c21 (stereo unspecified)	-4%	-1	x	12µM*	-4
O=S(=O)(c1cc(F)ccc1F)N1CCC2(CC1)OCCO2	-1%	60*	0%	74%	85*
COc1ccc(NC(=O)CN(C)C(=O)/C=C/c2cn(-c3ccccc3)nc2-c2ccc(C)cc2)cc1	x	x	13µM*	9.3µM*	x
O=c1n(S(=O)(=O)c2cccc3cccnc23)c2ccccc2n1S(=O)(=O)c1cccc2cccnc12	14%	-3	6.6µM*	x	-23
O=C(C1=C[C@@H](C2CC2)C[C@@H](OCCCCO)O1)N1CCN(Cc2ccc3c(c2)OCO3)CC1	-1%	-2	u	u	-8
O=C(COC(=O)CNS(=O)(=O)c1ccc(Cl)cc1)NC1CCCCC1	x	x	20%	0%	x
CCC(=O)c1ccc(OCc2ccc(C#N)cc2)cc1	2%	28*	332%	117%	77
COc1nc(N(C)C)nc(N(C#N)CCOC(C)=O)n1	-2%	0	-8%	-8%	-25
N#Cc1ccc(S(=O)(=O)N2CCN(Cc3cccs3)CC2)cc1	x	x	28%	21%	x
CC(Cc1ccccc1)NC(=S)CN1CCCC1=S (stereo unspecified)	-61%	8	1%	-10%	-6
COc1ccc(C2CC(c3ccccc3O)=NN2C(=O)c2ccccc2)cc1OC (stereo unspecified)	5%	-2	4.1µM*	6.6µM*	-7
SMILES	NS1 inh	Cycloheximide cs	Pf growth 96h	Pf growth 48h	Shiga inhibitor
Cc1cc(Br)ccc1OCC(=O)NNC(=O)Cc1ccccc1	9%	-2	1%	10%	-3
O=C(Nc1c(-c2ccccc2)nc2ccc(Cl)cn12)c1cccs1	10%	10	5.2µM*	0%	-4
O=c1oc2ccccc2nc1/C=C(\O)c1ccc(Br)cc1	-90%	27*	u	1.9µM*	39*
CN1CCN(c2ccc(NC(=O)c3ccc([N+](=O)[O-])o3)cc2Cl)CC1	-5%	29*	4%	u	55
O=C(C1=C[C@@H](c2ccc(C(F)(F)F)cc2)C[C@@H](OCCCCO)O1)N1CCN(Cc2ccc3c(c2)OCO3)CC1	-5%	-2	9.3µM*	u	-3
COc1ccc(-c2cc(C(=O)N3CCN(c4ncccn4)CC3)c3ccccc3n2)cc1	x	x	-24%	29%	x
O=c1c2ccccc2oc2ncccc12	-10%	55*	-98%	70%	57
COc1ccc(Nc2nc(Cl)nc(Nc3ccc(OC)cc3)n2)cc1	x	6	208%	-2%	-3
Cc1ccc(C2(c3ccccc3)NC(=O)N(CC(=O)NCc3ccco3)C2=O)cc1C (stereo unspecified)	x	x	5.9µM*	u	x
COc1cc(CNC(C)(C)CO)cc(Br)c1OCc1ccc(Cl)cc1	-8%	-3	u	13µM*	8
O=C(/C=C/c1ccco1)Nc1ccccc1N1CCCCC1	x	24*	33%[1.15 µM]	u	92*
CCOC(=O)C1=C(N)OC2=C(C(=O)CCC2)C1c1ccc(C)s1 (stereo unspecified)	-7%	44*	x	10%	80*
COc1ccccc1C(=O)COC(=O)Cn1[nH]c(=O)c2ccccc2c1=O	x	x	-2%	8%	x
O=C1C(=Nc2cccc(Cl)c2)CC(c2ccc(Cl)cc2)N1c1cccc(Cl)c1 (stereo unspecified)	7%	-4	u	u	-4
O=C(c1cc(COc2ccc3ncccc3c2)on1)N1CCCC1	-6%	33*	u	37%	40*
CCC(C)(C)n1nnnc1C(C(C)C)N(CCCO)Cc1cc2cc(C)ccc2[nH]c1=O (stereo unspecified)	-7%	-3	13µM*	u	-7
CC1(C)CC(=O)N(c2ccc(Cl)c(Cl)c2)C(=O)C1	1%	-3	-12%	-1%	-6
CCCCn1nnc(NC(=S)NC(=O)c2cccs2)n1	-7%	28*	u	65%	115*
O=C(CCCO)N/N=C/c1ccccc1[N+](=O)[O-]	7%	1	22%	28%	39*
CC(=O)c1ccc(OC(=O)c2cccs2)cc1	2%	-2	24%	7%	-13
COc1ccc(NC(=O)Cc2ccc(Cl)cc2)cc1S(=O)(=O)N1CCCCC1	x	x	10µM*	u	x
COc1ccc(C2=NOC(C(=O)Nc3ccc(C)cc3)C2)cc1OC (stereo unspecified)	-18%	-2	-3%	x	-20
CCN(CC)CCCNC(=O)c1ccc(OCC(=O)Nc2ccccc2C(F)(F)F)c(OC)c1	5%	5	19µM*	u	-5
COc1ccc(CNC(=O)N[C@@H](CC(C)C)C(=O)O)cc1OC	2%	-1	12%	4%	-9
Cc1ccc(C(=O)COC(=O)Cc2ccccc2)cc1	-6%	46*	-31%	10%	77*
COc1ccc(Cn2c(=O)[nH]c3cc(C(=O)Nc4ccc(N5CCN(C)CC5)cc4)ccc32)cc1	6%	4	u	-21%	-17
Cc1nc(N2CCc3ccccc32)[nH]c(=O)c1CCC(C)C	-1%	x	x	x	x
